Values joined by “and” are separate entries in the source; they are usually repeats but may differ in a detail not shown here. Equal entries are not always repeated. The campaign covered roughly 410,000 compounds. About 18,000 (4.4%) were called active. Inconclusive results (about 7%) are left out. No stated cut-off is given here; in the data, active means activity change below about -60%; inconclusive means no clear call, values can overlap the other calls; inactive means above about -39%. The entries come from a sample that favours actives as a whole. A structure can be active in one record and inactive in another.

For 54 compounds, activity change, negative = inhibition results are on record in PubChem BioAssay AID1259415 (National Center for Advancing Translational Sciences (NCATS), 2018).
On the % scale 0 is the no-effect control and ±100 the full control effect.

The test can be described thus: qHTS Assay for inhibitors of the human cytomegalovirus (HCMV). To be noted: HFF cells, HCMV-luciferase reporter, 72 h; at 57.5 µM; stronger effect = lower value. Summed up: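 Compounds were evaluated in HFFs infected with an HCMV luciferase reporter virus (MOI 1 PFU/cell). Luciferase in lysates collected 72 h post infection served as the replication measure.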
On the technique in general: Quantitative high-throughput screening tests each substance at several concentrations.
With `Cc1c(Cl)cccc1NC(=O)CCS(=O)(=O)c1ccc2c(c1)oc(=O)n2C`, the activity change, negative = inhibition is -4.78% (inactive).

As for `Cc1ccc(C(=O)Nc2ccc(OCc3cc(=O)n4c5c(sc4n3)CCCC5)cc2)cc1`, the activity change, negative = inhibition is 7.24% (inactive). For the compound `Cc1noc(/C=C/c2ccco2)c1S(=O)(=O)N1CCC(C(=O)Nc2ccc(Cl)cn2)CC1`, the activity change, negative = inhibition is -79.9% (active). Take `CNc1cncc(-c2cccc(C(=O)N3CCOCC3)c2)n1`: the activity change, negative = inhibition is 16.3% (inactive). Regarding `COC(=O)[C@]1(S(=O)(=O)c2ccccc2)C[C@@H]2ON=C(c3ccc(OC)cc3)[C@@H]2C1`, the activity change, negative = inhibition is 13.3% (inactive). On to `CC(C)C[C@H]1CN([C@@H](Cc2ccccc2)CN2CCC[C@@H]2CN2C(=O)C(=O)NC[C@@H]2Cc2ccc(O)cc2)C(=O)C(=O)N1CCc1ccccc1`, for which the activity change, negative = inhibition is -26.7% (inactive). Take `CSc1ccc(CCNC(=O)c2cnn(-c3ccccc3)c2-n2cccc2)cc1`: the activity change, negative = inhibition is -13.5% (inactive).

`COc1ccccc1-c1cc(C(F)(F)F)nc(S(=O)(=O)CCCC(=O)Nc2cc(C)ccc2O)n1`: the activity change, negative = inhibition was 7.44% (inactive). The figure for `COc1ccc(OC)c(-c2nc(C(N)=O)c3c(n2)n(-c2ccc4c(c2)OCO4)c(=O)n3C)c1` is 3.83% (inactive).

As for `Cc1[nH]c2ccccc2c1/C=C(/C#N)C(=O)NC(C)C`, the activity change, negative = inhibition was -36.7% (inactive).

`CCCCN(CC)CCCNC(=O)Cn1ncc2c([nH]c3ccc(C)cc32)c1=O`: the activity change, negative = inhibition was -8.89% (inactive).

With `COc1ccc(NC(=O)CSc2nccn2Cc2ccc3c(c2)OCO3)cc1`, the activity change, negative = inhibition was 2.57% (inactive). Consider `CCCCCn1c(=O)[nH]c2cc(C(=O)NCCCN3CCCCC3C)ccc2c1=O` (centres undefined), for which the activity change, negative = inhibition is -19.8% (inactive). `Cc1ccc(-n2nnnc2CNC(=O)c2ccccc2C)cc1C`: the activity change, negative = inhibition is -15.5% (inactive).

Take `COc1ccc(Cl)cc1-n1c(CCC(=O)O)ccc1-c1ccc(C)cc1`: the activity change, negative = inhibition is 10.6% (inactive).

On to `COc1ccc(C)cc1-n1c(-c2ccc(C)cc2)cc2c1CC(C)(C)CC2=O`, for which the activity change, negative = inhibition was 5.24% (inactive).

`O=C(OCCN1CCOCC1)C1(c2ccccc2)CCCC1`: the activity change, negative = inhibition was -35.5% (inactive). On to `COc1ccc(F)cc1C(=O)COC(=O)c1n[nH]c(=O)c2ccccc12`, for which the activity change, negative = inhibition was 49.5% (inactive).

Turning to `CCN(CC)CCNc1ncnc2c1cnn2-c1cc(Cl)ccc1C`, the activity change, negative = inhibition is -19.7% (inactive). The figure for `Cc1cc(S(=O)(=O)N2CCOCC2)ccc1OCC(=O)Nc1cccc(C(F)(F)F)c1` is -13.9% (inactive); for `Cn1c(C(=O)N2CCC(C(=O)N3CCN(c4ccccc4)CC3)CC2)cc2sccc21` it is -22.9% (inactive); for `COc1ccc(OC)c(CCNC(=O)CCCn2c(=O)c3cccn3c3cccnc32)c1` it is 6.58% (inactive). The figure for `Cc1ccc(CNC(=O)C2CCCN2C(=O)NCc2ccccc2)cc1` (centres undefined) is 1.11% (inactive). Regarding `CCCCn1nc2ccccc2c1OCC`, the activity change, negative = inhibition is -7.88% (inactive). The figure for `O=C(NCc1ccc2c(c1)CCN2C(=O)c1ccccc1)Nc1cc(F)ccc1F` is -84.8% (active). With `COc1ccc(C2=NS(=O)(=O)N(C)C(C(=O)NC(C)c3ccccc3)=C2)cc1` (centres undefined) the figure was -13.9% (inactive) and -20.9% (inactive); with `NS(=O)(=O)c1ccc(N=Nc2c(O)[nH]c3ccc(Br)cc23)cc1`, -60.1% (active); with `Cc1ccc2c(c1)C(O)(CC(=O)c1cccc(-n3cccc3)c1)C(=O)N2` (centres undefined), -9.59% (inactive). Consider `COc1ccc(CCNc2ncnc3onc(-c4ccc(Cl)cc4)c23)c(OC)c1`, for which the activity change, negative = inhibition is 0.256% (inactive). On to `Cc1cc(C(=O)COC(=O)c2cccs2)c(C)n1-c1c(C)n(C)n(-c2ccccc2)c1=O`, for which the activity change, negative = inhibition was -1.04% (inactive). In the case of `S=C(NCCC1=CCCCC1)Nc1ccccc1`, the activity change, negative = inhibition was -67% (active). Take `N#Cc1ccc(CC(O)c2nc(C(=O)Nc3ccccc3)cs2)cc1` (centres undefined): the activity change, negative = inhibition is -100% (active).

As to `CN1CCC[C@@H]1CCO[C@](C)(c1ccccc1)c1ccc(Cl)cc1`, the activity change, negative = inhibition is -62.4% (active). Regarding `Cc1cc(C)c(C(=O)CSc2nc(C)cc(=O)[nH]2)c(C)c1`, the activity change, negative = inhibition is 19% (inactive). Regarding `Cc1cc(Cl)c(S(=O)(=O)NCCC(=O)O)cc1OCC(N)=O`, the activity change, negative = inhibition is 8.87% (inactive).

`CC(C)CC(NC(=O)C1CCCN1C(=O)[C@@H](C)NC(=O)OCc1ccccc1)C(=O)NCC(N)=O` (some centres undefined): the activity change, negative = inhibition was -24.5% (inactive). With `CCN(CC)c1ccc2oc(=O)c(C)nc2c1` the figure was -70.4% (active); with `CC1=C(C(=O)OCc2ccc(C)cc2)C(c2c(Cl)cccc2Cl)CC(=O)N1` (centres undefined), -18.7% (inactive). As for `CN1CCN(C(CNC(=O)c2ccccc2F)c2ccc3c(c2)OCO3)CC1` (centres undefined), the activity change, negative = inhibition is 12.6% (inactive). With `CC(=O)Nc1cccc(NC(=O)CSc2cn(CC(=O)N3CCCC3)c3ccccc23)c1` the figure was -3.21% (inactive); with `O=C(NCc1ccccc1Cl)C1CCN(c2ncnc3c2nc2n3CCCCC2)CC1`, 0% (inactive) and -68.9% (active). `CC(C)(CNC(=O)Cc1ccc(Cl)cc1Cl)N1CCOCC1`: the activity change, negative = inhibition is -8.38% (inactive). For the compound `O=C(CC1(O)C(=O)N(CN2CCOCC2)c2ccccc21)c1ccccc1` (centres undefined), the activity change, negative = inhibition is 23.8% (inactive).

On to `Cc1nn(CC(=O)N2CCN(c3cccc(C(F)(F)F)c3)CC2)c(=O)c2cc3sccc3n12`, for which the activity change, negative = inhibition was 2.88% (inactive). Consider `COc1ccc(-c2cc(C(=O)Nc3sc4c(c3C(N)=O)CCCC4)no2)cc1`, for which the activity change, negative = inhibition is 21.3% (inactive).

In the case of `CSCCC(c1nnnn1C(C)(C)C)N1CCC(n2c(=O)[nH]c3ccccc32)CC1` (centres undefined), the activity change, negative = inhibition is -37.7% (inactive). As for `COc1cccc2c(C)c(C(=O)O)[nH]c12`, the activity change, negative = inhibition is -2.81% (inactive). With `COc1ccc(CNC(=O)c2c[nH]c3c(OC)cc(OC)cc3c2=O)cc1`, the activity change, negative = inhibition is -39% (inactive). Take `COc1ccc(NC(=O)C2=CC(c3ccc(OC)c(OC)c3)=NS(=O)(=O)N2C)cc1`: the activity change, negative = inhibition was -70.9% (active).

As for `COc1cccc(C(=O)NCC(=O)OCc2cc(=O)n3ccsc3n2)c1`, the activity change, negative = inhibition was 8.23% (inactive).

`Cc1oc2ncnc(N3CCCCC3)c2c1C(=O)N1CCN(c2cccc(Cl)c2)CC1`: the activity change, negative = inhibition is 2.67% (inactive). Consider `Cc1ccc2c(c1)N(CC(=O)N1CCCC(C)C1)C(=O)CO2` (centres undefined), for which the activity change, negative = inhibition is -22.2% (inactive).

As to `C#Cc1cc(N2CCN(C(=O)c3ccoc3)CC2)n2nc(-c3cccc(Cl)c3)cc2n1`, the activity change, negative = inhibition is -102% (active). As for `CC(=O)[C@@]12O[C@@H]1C[C@H]1[C@@H]3CC[C@H]4C[C@@H](O)CC[C@]4(C)[C@H]3CC[C@@]12C`, the activity change, negative = inhibition is -16% (inactive).
